Only some compounds are listed: those with a hit (about 2.4% of all), similar ones and a draw of the others.
Yeast superoxide – reduction of superoxide in aged yeast, primary screen, HTS. S. cerevisiae aged cells, superoxide DHE fluorescence; stronger effect = lower value. superoxide response (% of plate mean), % at 10 µM. actives 0.18% (n = 330,000). AID 2690, 2010;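 active means superoxide response under a set limit, about three screen SD below normal, cut at about 65% in these data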;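 further: yeast aged for seven days with compound at 30 °C before DHE staining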
A3A deaminase – APOBEC3A ssDNA deaminase inhibitors, primary screen, selectivity assay for APOBEC3G inhibitor project, biochemical, FAM/TAMRA oligo cleavage fluorescence. DNA dC->dU-editing enzyme APOBEC-3A (Homo sapiens), P31941. AID 493011, 2011. inhibition, % at 20 µM. actives 0.41% (n = 330,000). recombinant A3A, FAM/TAMRA ssDNA deamination fluorescence;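 active means at least 40% inhibition at 20 µM here, with at most 30% in a related deaminase screen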
APOBEC3G inh – APOBEC3G DNA deaminase inhibitors, primary screen, biochemical, fluorescence, single-stranded DNA substrate, uHTS; inhibition, % at 20 µM; actives 0.28% (n = 330,000); recombinant A3G, ssDNA deamination FAM/TAMRA fluorescence; AID 493012, 2011; DNA dC->dU-editing enzyme APOBEC-3G (Homo sapiens), Q9HC16;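 active means inhibition of at least 40% at 20 µM, with no more than 30% in the related APOBEC3A deaminase screen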
Target sequence (Q9HC16 whole entry, looked up): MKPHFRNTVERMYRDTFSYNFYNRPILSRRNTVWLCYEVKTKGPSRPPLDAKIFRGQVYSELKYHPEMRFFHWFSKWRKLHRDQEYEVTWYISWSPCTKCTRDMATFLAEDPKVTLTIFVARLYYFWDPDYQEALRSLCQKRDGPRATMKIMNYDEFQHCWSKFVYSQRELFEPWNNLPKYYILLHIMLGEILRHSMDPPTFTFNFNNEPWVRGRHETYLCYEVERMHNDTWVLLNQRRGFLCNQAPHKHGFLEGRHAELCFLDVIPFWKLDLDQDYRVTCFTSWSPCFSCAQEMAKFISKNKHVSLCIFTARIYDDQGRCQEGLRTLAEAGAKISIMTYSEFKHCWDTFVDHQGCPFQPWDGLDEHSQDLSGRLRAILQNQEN
M18AAP inhibitor – PfM18AAP inhibitors, malaria aminopeptidase, primary screen, biochemical, QFRET, recombinant enzyme; M18 aspartyl aminopeptidase (Plasmodium falciparum 3D7); H-Glu-NHMec fluorogenic cleavage; actives 1.2% (n = 290,000); inhibition, % at 7.35 µM;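 active means inhibition above the campaign mean inhibition over all tested compounds plus 3 SD, cut at about 28% in these data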
PfG6PD inh – PfG6PD enzyme inhibitors, primary screen, biochemical, fluorescence intensity, uHTS. actives 0.78% (n = 350,000). glucose-6-phosphate dehydrogenase-6-phosphogluconolactonase (Plasmodium falciparum 3D7). PfGluPho enzyme, NADPH resazurin-diaphorase fluorescence. inhibition, % at 20 µM. AID 504690, 2011;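 active means inhibition reaching at least a set limit at 20 µM in the primary screen, cut at about 59% in these data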
A3A conf – APOBEC3A deaminase inhibitors, retest, confirmation, selectivity assay for APOBEC3G inhibitor project, biochemical, single concentration, fluorescence readout. shares compounds with A3A deaminase. recombinant A3A, ssDNA deaminase UDG fluorescence assay. inhibition, % at 20 µM. actives 63% (n = 1,400);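 active means inhibition reaching a set limit, 80% of the first screen's cutoff, at 20 µM in any replicate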
UDG A3A counter – E. coli UDG inhibitors, confirmation, counter-screen for APOBEC3A inhibitor project, biochemical, single concentration, fluorescence, FAM/TAMRA oligo; inhibition, % at 20 µM; 1,000 tested, under 10 active; AID 504714, 2011; UDG counterscreen, FAM/TAMRA uracil oligo fluorescence; shares compounds with A3A deaminase; call rule not given here
Hits are given with their value; - = inactive; . = not tested or not shown.

SMILES	Yeast superoxide	A3A deaminase	APOBEC3G inh	M18AAP inhibitor	PfG6PD inh	A3A conf	UDG A3A counter
O=C1C=C(O)c2c(O)cc(O)c(O)c2C1=O	-	83	-	.	-	76	.
COc1ccc(Cl)cc1S(=O)(=O)N1CCN=C1c1ccccc1	-	-	-	-	-	.	.
COCCCn1c(SCC(=O)N2CCCC2=O)nc2ccccc2c1=O	.	.	.	.	-	.	.
O=C1[C@@H](Oc2ccccc2)[C@@H](c2cccnc2)N1c1ccccc1	-	-	-	.	-	.	.
O=c1c(C(c2ccccc2)c2c(O)sc3ccccc3c2=O)c(O)sc2ccccc12	-	-	-	-	-	.	.
Cc1ccc2nc(Cl)c3nnnn3c2c1	-	-	-	-	-	.	.
CS(=O)(=O)c1ccc(NC(=O)c2cccc(S(=O)(=O)N3CCN(Cc4ccccc4)CC3)c2)cc1	-	-	-	-	-	.	.
Cn1cc(/C=N/NC(=O)c2cc3cc(Br)ccc3o2)c2ccccc21	-	52	-	-	-	58	-
COc1ccc(-c2nnc(SCC(=O)NC(=O)Cc3ccccc3)n2C)cc1	-	43	-	.	-	-	.
Cc1cc(O)c(CN(C)C)c2c1C(=O)/C(=C/c1ccco1)O2	-	48	-	31	-	15	-
COc1ccc(NC(=O)CN(C)C(=O)c2cccc(S(=O)(=O)Nc3ccccc3Cl)c2)cc1	-	-	-	.	-	.	.
CC(=O)OCCn1c(C)[n+](CCOC(C)=O)c2cc(Cl)c(Cl)cc21	-	82	-	-	-	81	-
O=C(CSc1ncn(-c2ccccc2)n1)Nc1ccc2c(c1)OCO2	-	46.3	-	-	-	-	.
COc1ccc(C(=O)OCC[N+]2(C)CCOCC2)cc1	-	60.7	-	-	-	72.7	-
O=C(C1=C[C@H](c2coc3ccccc3c2=O)C[C@H](OCCCCO)O1)N1CCN(Cc2ccccc2)CC1	-	76	-	-	-	-	-
CCN1C(=O)[C@H]2[C@@H](c3ccc(C(F)(F)F)cc3)N[C@]3(CCCN(Cc4ccc(Cl)cc4)C3=O)[C@H]2C1=O	.	.	.	.	-	.	.
O=c1cc(CCl)nc2sc3ccccc3n12	-	62.5	-	-	-	33.8	-
COc1ccc(N(C)S(=O)(=O)c2cccc(C(=O)Nc3cccc(C(=O)NC4CC4)c3)c2)cc1	-	-	-	.	-	.	.
COc1ccc(NC(=S)NCCCN2CCCC2)cc1	-	40.9	-	-	-	-	-
Cc1ccc(NC(=O)CSCC(=O)N2CCN(c3cccc(C(F)(F)F)c3)CC2)cc1	-	-	-	.	-	.	.
O=C1C2CCCN2C(c2ccco2)N1c1ccc(F)cc1 (stereo unspecified)	-	-	-	-	-	.	.
CCCNC(=O)c1ccc(N2CCC3(CC2)CC(c2cccc(Br)c2)=NO3)c([N+](=O)[O-])c1	-	-	-	-	-	.	.
CCNC(=O)COC(=O)c1cc(-c2ccco2)nc2ccccc12	-	53	-	-	-	34	-
CCSCc1nnc(SCC(=O)Nc2ccc(OC)cc2)n1C	-	56	-	-	-	63	-
C[C@H]1CN([C@@H](C)CO)C(=O)CCCn2cc(nn2)CO[C@@H]1CN(C)S(=O)(=O)c1ccc(Oc2ccccc2)cc1	.	.	.	.	-	.	.
CCn1c(=O)n(CC)c2cc(NC(=O)C(C)c3ccccc3)c(Br)cc21 (stereo unspecified)	-	54	-	-	-	-	.
Cn1c2ccccc2c2cc(/C=N/NC(=O)c3cc(O)cc(O)c3)ccc21	-	55	-	-	-	60	-
COc1cc(NS(=O)(=O)c2cc(C(=O)NCCc3ccccn3)ccc2OC)cc(OC)c1	-	-	-	.	-	.	.
CCN(C(=O)Nc1cccc(Cl)c1)c1ccccc1	-	-	-	-	-	.	.
CC(=O)N1CCN(C(=O)c2cc(S(=O)(=O)N3CCN(c4ccccc4)CC3)ccc2Cl)CC1	.	-	-	.	-	.	.
